In PubChem BioAssay AID720647 (Broad Institute, 2013):
Hit rate of the full screen: of about 380,000 compounds, about 1,300 (0.34%) were called active. For the sample, actives were picked, then their nearest neighbours and some compounds at random. Values without a mark were called inactive.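 The calls were made as follows: active = drop in luminescence signal, shown as inhibition above about 50% in the replicate tests (limit read from the data, passing the limit was not always enough); inconclusive = probably only some replicates passing the limit; inactive = the rest.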

test system: Drosophila bursicon receptor LGR2 (rickets); assay: inhibitors of bursicon-induced LGR2 CRE-luciferase signal, primary screen, cell-based, HEK293, CRE-luciferase reporter, bursicon stimulation (AID 720647); conditions: bursicon-stimulated, 4 h, at 9.99 µM, stronger effect = higher value;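 also: agonist challenge used bursicon conditioned medium at about half maximal strength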

Compound | inhibition
O=C(N[C@H]1CC[C@@H](CCNS(=O)(=O)c2ccc(F)cc2)O[C@@H]1CO)c1ccccn1 | 11.4%
COc1cccc2c1C(=O)c1c(O)c3c(c(O)c1C2=O)CC(O)(C(C)=NNC(=O)c1ccc(Cl)c(Cl)c1)CC3OC1CC(N)C(O)C(C)O1 (centres undefined) | 96.4% (active)
O=C(CSC(=S)N1CCOCC1)c1ccccc1 | 69.5% (active)
COc1cc(SC)ccc1C(=O)Nc1nc(C)cs1 | 102% (active)
Cc1noc(C)c1S(=O)(=O)N(C)C[C@@H]1Oc2ccc(NC(=O)Cn3cnnn3)cc2CC(=O)N([C@@H](C)CO)C[C@H]1C | 0.447%
COc1cccc(C(NC(C)=O)c2nc(-c3ccccc3OC)cs2)c1 (centres undefined) | -5.66%
C[C@H]1CN([C@@H](C)CO)C(=O)c2cc(-c3ccncc3)cnc2O[C@H]1CN(C)C(=O)c1cccc(F)c1 | -3.95%
Cc1ccc(N/C=C/C(=O)c2ccccc2)cc1C | 74.5% (active)
C[C@@H]1CN([C@@H](C)CO)S(=O)(=O)c2ccc(-c3ccc(C#N)cc3)cc2O[C@H]1CN(C)Cc1ccccn1 | 12.2%
Cc1csc(OCC(=O)Nc2ccc(C)c(C)c2)n1 | 0.863%
Cc1ccc2oc(=O)c3cnn(CC(=O)N(Cc4ccco4)C4CCCCC4)c3c2c1 | 64.3% (active)
Cc1ccc(C(=O)O/N=C(\N)c2ccccn2)cc1Cl | 88.8% (active)
CC(C)CC#Cc1cnc2c(c1)C(=O)N([C@H](C)CO)C[C@H](C)[C@@H](CN(C)Cc1ccccc1C(=O)O)O2 | 9.07%
CCCC(=O)Nc1ccc2c(c1)C(=O)N(C)C[C@H](OC)[C@H](C)CN(C(=O)c1ccccn1)[C@H](C)CO2 | 14%
C[C@H](CO)N1C[C@H](C)[C@H](CN(C)C(=O)Nc2ccccc2C(F)(F)F)OCc2cn(nn2)CCCC1=O | 3.25%
COc1ccc(-c2ccccc2[C@H]2[C@@H](CO)N(C(=O)C3CCC3)[C@H]2C#N)cc1 | 3.46%
Cc1cc(=O)cc(C)n1-c1ccc(Cl)c(Cl)c1 | 5.96%
O=C(Nc1cccc(F)c1)N1CC(=O)N2[C@H](CO)[C@H](c3ccc(C#CC4CC4)cc3)[C@@H]2C1 | 8.66%
CCS(=O)(=O)N1CC2(C1)CN(S(=O)(=O)c1ccccc1)[C@H](CO)c1c2c2ccc(OC)cc2n1C | -11.1%
O=c1oc2ccccc2cc1-c1cn(-c2ccccc2)c(=S)[nH]1 | 102% (active)
CO[C@@H]1CN(C)C(=O)c2ccc(NC(C)=O)cc2OC[C@@H](C)N(CC2CC2)C[C@H]1C | -1.72%
CCCC#Cc1cnc2c(c1)C(=O)N([C@H](C)CO)C[C@H](C)[C@@H](CN(C)S(=O)(=O)c1ccccc1)O2 | -10.8%
COc1cccc(CNC(=O)C[C@@H]2CC[C@@H]3[C@H](COc4ccc(NC(C)=O)cc4C(=O)N3C)O2)c1 | 18.5%
COc1ccc2c3c(n(C)c2c1)[C@H](CO)N(C(=O)CC1CC1)CC31CCN(Cc2nccs2)CC1 | 4.96%
C[C@H](CO)N1C[C@H](C)[C@@H](CN(C)S(=O)(=O)c2ccc(F)cc2)OCCCC[C@H](C)Oc2ccc(NC(=O)CCCN(C)C)cc2C1=O | -10.7%

Compound | inhibition
CN1c2ccc(Br)cc2[C@@H]2[C@@H](CCN2C(=O)C2CCCC2)[C@H]1CO | 1.06%
C[C@@H]1CN([C@H](C)CO)C(=O)c2cc(NC(=O)CCCCCC(=O)Nc3ccccc3N)ccc2O[C@H]1CN(C)Cc1ccncc1 | -8.39%
CCC(=O)N1CC(=O)N2[C@@H](CO)[C@H](c3ccc(C#CC4CCCC4)cc3)[C@@H]2C1 | -13.8%
C[C@H]1CN([C@@H](C)CO)C(=O)CCCn2nncc2CO[C@@H]1CN(C)S(=O)(=O)c1ccccc1C#N | -2.41%
CCn1cc(/C=C(\NC(=O)c2ccc(C)cc2)C(=O)NCCN2CCOCC2)c2ccccc21 | -9.89%
C[C@H]1CN([C@@H](C)CO)C(=O)c2cc(NC(=O)Cn3cnnn3)ccc2O[C@H]1CN(C)C(=O)NC1CCCCC1 | -0.859%
O=C(O)c1ccc(N/N=C/c2ccc3ncccc3c2)cc1 | 88.1% (active)
COc1ccc(OC)c(CNC(=O)CCc2nc(-c3cccs3)no2)c1 | 2.08%
C(=N\Nc1ccc2ccccc2n1)/c1ccc2c(c1)OCO2 | 80.4% (active)
C[C@@H]1CN([C@H](C)CO)C(=O)CCCn2cc(nn2)CO[C@@H]1CN(C)Cc1ccc2cccnc2c1 | -3.97%
COc1ccc(-c2onc3ccc(C(C)=O)cc23)cc1 | -9.6%
COc1cccc(/C=N/Nc2cc(C)nc(-c3ccccc3O)n2)c1O | 90.5% (active)
CN1[C@H](C(=O)N2CCc3ccccc3C2)[C@@H](CO)[C@@H]2Cn3c(ccc(-c4cncnc4)c3=O)[C@@H]21 | 1.15%
C[C@@H]1CN([C@@H](C)CO)C(=O)c2cc(NS(=O)(=O)c3ccccc3)ccc2O[C@H]1CN(C)CC1CCCCC1 | -4.25%
COC(=O)C[C@H]1CC[C@H](NC(=O)Nc2ccc(C(F)(F)F)cc2)[C@H](CO)O1 | -0.777%
Cc1noc(C)c1NC(=O)Nc1ccc2c(c1)CC(=O)N([C@H](C)CO)C[C@@H](C)[C@@H](CN(C)S(=O)(=O)c1ccc(Cl)cc1)O2 | 4.84%
COc1ccccc1Cc1c(-c2ccc(F)cc2)nc2ccc(C)cn12 | -38.1%
CCC(=O)N1CC[C@H]2[C@@H]1c1cc(-c3ccc(C#N)cc3)ccc1N(C)[C@H]2CO | -10.9%
O=S1(=O)CCC(NC(=S)SCc2ccccc2Br)C1 (centres undefined) | 69.2% (active)
CCOC(=O)C1=C(C)c2ccccc2OC1C(=O)OCC (centres undefined) | -7.81%
COc1ccc(-c2cn(CC[C@H]3CC[C@@H](N)[C@H](CO)O3)nn2)cc1 | -5.75%
CCOC(=O)/C=C/c1ccccc1O | -29.5%
C[C@H](CO)N1C[C@H](C)[C@H](CN(C)Cc2ccncc2)Oc2ccc(NC(=O)C3CCCCC3)cc2CC1=O | 10.2%
COCC#Cc1ccc([C@@H]2[C@H](CO)N3C(=O)CN(C(=O)C4CCC4)C[C@@H]23)cc1 | 3.87%
